Reference: PubChem BioAssay AID1159580 (chemical genetic matrix, 2015)
Several values for one entry are separate records, joined by “and”; a condition that tells them apart may be missing. Equal entries are not always repeated. Out of some 5,500 compounds screened, about 2,000 (36%) were called active. Not shown: some 18% with an inconclusive outcome. No stated cut-off is given here; in the data, active means normalized growth mostly below about 0.91 (no sharp cut-off); inconclusive means no clear call, values can overlap the other calls; inactive means mostly above about 0.92. The list shows a part of the results.

Assay: chemical genetic growth profiling, strain panel (AID 1159580);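 further: tested at 20 µM; growth read once vehicle control cultures reached saturation at 30 °C; 1 = growth at the plate median or of vehicle wells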
Settings: S. cerevisiae deletion strains, growth OD

Measured: normalized growth

CC(C)=CCCC1(C)C=Cc2c(O)c3c(c(CC=C(C)C)c2O1)OC12C(=CC4CC1C(C)(C)OC2(C/C=C(\C)C(N)=O)C4=O)C3=O (stereo unspecified)
active: locus YDL192W, strain arf1, stronger effect = lower value 0.913 | locus YER155C, strain BEM2, stronger effect = lower value 0.89 | locus YGR229C, strain SMI1, stronger effect = lower value 0.761 | locus YKR001C, strain vps1, stronger effect = lower value 0.842 | locus YLR113W, strain HOG1, stronger effect = lower value 0.852 | locus YLR418C, strain cdc73, stronger effect = lower value 0.699 | locus YNL307C, strain MCK1, stronger effect = lower value 0.844 | locus YOR184W, strain ser1, stronger effect = lower value 0.872
inactive: locus YBR021W, strain FUR4, stronger effect = lower value 0.922 | locus YBR229C, strain ROT2, stronger effect = lower value 1 | locus YCL029C, strain bik1, stronger effect = lower value 0.977 | locus YDL035C, strain GPR1, stronger effect = lower value 0.932 | locus YDL074C, strain BRE1, stronger effect = lower value 0.899 | locus YDL101C, strain DUN1, stronger effect = lower value 0.96 | locus YDL134C, strain PPH21, stronger effect = lower value 0.914 | locus YDL185W, strain tfp1, stronger effect = lower value 0.996 | locus YDR101C, strain arx1, stronger effect = lower value 0.958 | locus YDR150W, strain NUM1, stronger effect = lower value 1 | locus YDR162C, strain NBP2, stronger effect = lower value 0.92 | locus YDR318W, strain mcm21, stronger effect = lower value 0.941 | locus YDR388W, stronger effect = lower value 0.96 | locus YDR502C, strain sam2, stronger effect = lower value 0.924 | locus YEL061C, strain CIN8, stronger effect = lower value 0.967 | locus YER110C, stronger effect = lower value 0.999 | locus YER167W, strain BCK2, stronger effect = lower value 0.965 | locus YGL078C, strain dbp3, stronger effect = lower value 0.963 | locus YGL086W, strain mad1, stronger effect = lower value 0.947 | locus YGL248W, strain PDE1, stronger effect = lower value 0.894 | locus YGR135W, strain pre9, stronger effect = lower value 0.923 | locus YGR252W, strain gcn5, stronger effect = lower value 0.856 | locus YHR030C, strain SLT2, stronger effect = lower value 0.995 and 0.925 | locus YHR079C, strain IRE1 (second series), stronger effect = lower value 0.99 | locus YHR079C, strain IRE1, stronger effect = lower value 0.933 | locus YHR094C, strain hxt1, stronger effect = lower value 0.995 | locus YHR129C, strain ARP1, stronger effect = lower value 0.944 | locus YHR200W, strain rpn10, stronger effect = lower value 0.946 | locus YIL066C, strain RNR3, stronger effect = lower value 0.878 | locus YIL073C, strain SPO22, stronger effect = lower value 0.801 | locus YIL125W, strain kgd1, stronger effect = lower value 0.943 | locus YIR030C, strain dcg1, stronger effect = lower value 0.959 | locus YJL095W, strain BCK1, stronger effect = lower value 0.875 and 0.963 | locus YJL134W, strain LCB3, stronger effect = lower value 1 | locus YJL168C, strain set2, stronger effect = lower value 0.987 | locus YJL187C, strain SWE1 (second series), stronger effect = lower value 0.929 | locus YJR043C, strain POL32, stronger effect = lower value 0.981 | locus YJR066W, strain TOR1, stronger effect = lower value 0.906 | locus YJR075W, strain HOC1, stronger effect = lower value 0.944 | locus YKL009W, strain mrt4, stronger effect = lower value 0.931 | locus YKL068W, stronger effect = lower value 0.995 | locus YKL085W, strain MDH1 (second series), stronger effect = lower value 0.99 | locus YKL085W, strain MDH1, stronger effect = lower value 0.99 | locus YKL190W, strain CNB1, stronger effect = lower value 0.985 | locus YLR039C, strain RIC1, stronger effect = lower value 0.898 | locus YLR058C, strain SHM2, stronger effect = lower value 0.946 | locus YLR102C, strain apc9, stronger effect = lower value 1.01 | locus YLR262C, strain YPT6, stronger effect = lower value 0.946 | locus YLR268W, strain sec22, stronger effect = lower value 0.896 | locus YLR330W, strain CHS5, stronger effect = lower value 0.95 | locus YLR342W, strain FKS1 (second series), stronger effect = lower value 0.913 | locus YLR371W, strain rom2, stronger effect = lower value 0.989 | locus YML016C, strain PPZ1, stronger effect = lower value 0.969 | locus YML032C, strain rad52, stronger effect = lower value 0.96 | locus YML124C, strain tub3, stronger effect = lower value 0.985 | locus YMR078C, strain ctf18, stronger effect = lower value 0.971 | locus YMR223W, strain ubp8, stronger effect = lower value 0.95 | locus YMR263W, strain SAP30, stronger effect = lower value 0.968 | locus YMR307W, strain GAS1, stronger effect = lower value 0.833 | locus YNL067W, strain RPL9B, stronger effect = lower value 0.951 | locus YNL153C, strain GIM3, stronger effect = lower value 0.958 | locus YNL183C, strain NPR1, stronger effect = lower value 0.868 | locus YNL233W, strain BNI4, stronger effect = lower value 0.915 | locus YNL250W, strain rad50, stronger effect = lower value 0.983 | locus YNL271C, strain bni1, stronger effect = lower value 0.993 | locus YNL298W, strain CLA4, stronger effect = lower value 0.989 | locus YNL322C, strain KRE1, stronger effect = lower value 0.976 | locus YNR052C, strain pop2, stronger effect = lower value 0.981 | locus YOL012C, strain htz1 0.568 | locus YOL147C, strain pex11, stronger effect = lower value 0.944 | locus YOR061W, strain CKA2, stronger effect = lower value 0.963 | locus YOR069W, strain VPS5, stronger effect = lower value 0.99 | locus YOR136W, strain idh2, stronger effect = lower value 0.98 | locus YOR144C, strain elg1, stronger effect = lower value 0.987 | locus YOR231W, strain MKK1, stronger effect = lower value 0.937 | locus YOR316C, strain cot1, stronger effect = lower value 0.995 | locus YPL055C, strain LGE1, stronger effect = lower value 0.866 | locus YPL256C, strain CLN2, stronger effect = lower value 0.944 | locus YPR119W, strain clb2, stronger effect = lower value 0.989 | locus YPR141C, strain kar3, stronger effect = lower value 0.996 | locus YPR163C, strain tif3, stronger effect = lower value 0.982 | locus YPR167C, strain met16, stronger effect = lower value 0.958 | strain wtn01, stronger effect = lower value 0.937
